Experimental data as given in PubChem BioAssay AID1159580 (chemical genetic matrix, 2015).
“And” between values parts separate entries of the source, which are not always exact repeats. Identical values can stand only once. About 2,000 (36%) of roughly 5,500 compounds were called active. Another 18% or so got no clear call; they are omitted. Rule as the data show it: active = normalized growth mostly below about 0.91 (no sharp cut-off); inconclusive = no clear call, values can overlap the other calls; inactive = mostly above about 0.92. The list shows a part of the results.

Experiment: chemical genetic growth profiling, strain panel (AID 1159580);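 also: tested at 20 µM; growth read once vehicle control cultures reached saturation at 30 °C; 1 = growth at the plate median or of vehicle wells; lower values mean less growth of the strain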
Settings: growth OD

Measured: normalized growth

ClC1=C(Cl)C2(Cl)C3C4CC(C5OC45)C3C1(Cl)C2(Cl)Cl (configuration not stated)
inactive: S. cerevisiae deletion strains, locus YAL013W, strain DEP1, active compounds read low 0.992 | S. cerevisiae deletion strains, locus YBR021W, strain FUR4, active compounds read low 0.948 and 0.959 | S. cerevisiae deletion strains, locus YBR229C, strain ROT2, active compounds read low 0.997 and 1 | S. cerevisiae deletion strains, locus YCL029C, strain bik1, active compounds read low 0.967 and 1.02 | S. cerevisiae deletion strains, locus YDL035C, strain GPR1, active compounds read low 0.981 and 0.974 | S. cerevisiae deletion strains, locus YDL074C, strain BRE1, active compounds read low 1.03 | S. cerevisiae deletion strains, locus YDL101C, strain DUN1, active compounds read low 0.993 and 1 | S. cerevisiae deletion strains, locus YDL134C, strain PPH21, active compounds read low 0.998 and 0.988 | S. cerevisiae deletion strains, locus YDL185W, strain tfp1, active compounds read low 0.996 and 1.03 | S. cerevisiae deletion strains, locus YDL192W, strain arf1, active compounds read low 0.986 and 1.01 | S. cerevisiae deletion strains, locus YDR101C, strain arx1, active compounds read low 0.973 and 1.01 | S. cerevisiae deletion strains, locus YDR150W, strain NUM1, active compounds read low 1 and 0.976 | S. cerevisiae deletion strains, locus YDR162C, strain NBP2, active compounds read low 0.999 and 0.969 | S. cerevisiae deletion strains, locus YDR318W, strain mcm21, active compounds read low 0.983 and 1.01 | S. cerevisiae deletion strains, locus YDR388W, active compounds read low 0.97 and 1.01 | S. cerevisiae deletion strains, locus YDR502C, strain sam2, active compounds read low 0.983 and 1 | S. cerevisiae deletion strains, locus YEL061C, strain CIN8, active compounds read low 1 | S. cerevisiae deletion strains, locus YER110C, active compounds read low 0.971 and 1.02 | S. cerevisiae deletion strains, locus YER155C, strain BEM2, active compounds read low 0.982 and 1.01 | S. cerevisiae deletion strains, locus YER167W, strain BCK2, active compounds read low 0.976 and 0.99 | S. cerevisiae deletion strains, locus YGL078C, strain dbp3, active compounds read low 0.978 and 1.01 | S. cerevisiae deletion strains, locus YGL086W, strain mad1, active compounds read low 0.983 and 1.01 | S. cerevisiae deletion strains, locus YGL248W, strain PDE1, active compounds read low 1 and 1.01 | S. cerevisiae deletion strains, locus YGR078C, strain PAC10, active compounds read low 1 and 1.01 | S. cerevisiae deletion strains, locus YGR135W, strain pre9, active compounds read low 0.988 and 0.995 | S. cerevisiae deletion strains, locus YGR229C, strain SMI1, active compounds read low 0.971 | S. cerevisiae deletion strains, locus YGR252W, strain gcn5, active compounds read low 0.968 and 0.972 | S. cerevisiae deletion strains, locus YHR030C, strain SLT2, active compounds read low 0.99 and 1.04 and 1.01 | S. cerevisiae deletion strains, locus YHR079C, strain IRE1 (second series), active compounds read low 0.971 and 1.01 | S. cerevisiae deletion strains, locus YHR079C, strain IRE1, active compounds read low 1.01 | S. cerevisiae deletion strains, locus YHR094C, strain hxt1, active compounds read low 0.974 and 1.01 | S. cerevisiae deletion strains, locus YHR129C, strain ARP1, active compounds read low 0.998 and 1.02 | S. cerevisiae deletion strains, locus YHR200W, strain rpn10, active compounds read low 0.978 and 1.02 | S. cerevisiae deletion strains, locus YIL066C, strain RNR3, active compounds read low 1 and 0.968 | S. cerevisiae deletion strains, locus YIL073C, strain SPO22, active compounds read low 0.919 and 1.08 | S. cerevisiae deletion strains, locus YIL125W, strain kgd1, active compounds read low 0.985 and 1.01 | S. cerevisiae deletion strains, locus YIR030C, strain dcg1, active compounds read low 0.979 and 1.02 | S. cerevisiae deletion strains, locus YJL095W, strain BCK1, active compounds read low 1.02 and 1.05 and 1.06 | S. cerevisiae deletion strains, locus YJL134W, strain LCB3, active compounds read low 0.982 and 1.01 | S. cerevisiae deletion strains, locus YJL168C, strain set2, active compounds read low 0.98 and 1.01 | S. cerevisiae deletion strains, locus YJL187C, strain SWE1 (second series), active compounds read low 0.991 and 1.02 | S. cerevisiae deletion strains, locus YJR043C, strain POL32, active compounds read low 0.975 and 0.987 | S. cerevisiae deletion strains, locus YJR066W, strain TOR1, active compounds read low 0.962 | S. cerevisiae deletion strains, locus YJR075W, strain HOC1, active compounds read low 1 and 1.03 | S. cerevisiae deletion strains, locus YKL009W, strain mrt4, active compounds read low 0.988 and 1.01 | S. cerevisiae deletion strains, locus YKL068W, active compounds read low 0.986 and 1 | S. cerevisiae deletion strains, locus YKL085W, strain MDH1 (second series), active compounds read low 0.983 and 0.995 | S. cerevisiae deletion strains, locus YKL085W, strain MDH1, active compounds read low 0.983 and 0.995 | S. cerevisiae deletion strains, locus YKL190W, strain CNB1, active compounds read low 1 and 0.986 | S. cerevisiae deletion strains, locus YKR001C, strain vps1, active compounds read low 0.98 and 1.02 | S. cerevisiae deletion strains, locus YLR039C, strain RIC1, active compounds read low 0.975 and 1.15 | S. cerevisiae deletion strains, locus YLR058C, strain SHM2, active compounds read low 0.984 and 1.02 | S. cerevisiae deletion strains, locus YLR102C, strain apc9, active compounds read low 0.984 and 1.01 | S. cerevisiae deletion strains, locus YLR113W, strain HOG1, active compounds read low 0.937 | S. cerevisiae deletion strains, locus YLR262C, strain YPT6, active compounds read low 0.953 and 1.24 | S. cerevisiae deletion strains, locus YLR268W, strain sec22, active compounds read low 0.977 and 1.02 | S. cerevisiae deletion strains, locus YLR330W, strain CHS5, active compounds read low 0.996 and 1.01 | S. cerevisiae deletion strains, locus YLR342W, strain FKS1 (second series), active compounds read low 0.984 and 0.998 | S. cerevisiae deletion strains, locus YLR371W, strain rom2, active compounds read low 0.97 and 1.02 | S. cerevisiae deletion strains, locus YLR418C, strain cdc73, active compounds read low 0.964 and 0.976 | S. cerevisiae deletion strains, locus YML016C, strain PPZ1, active compounds read low 0.996 and 1 | S. cerevisiae deletion strains, locus YML032C, strain rad52, active compounds read low 0.967 and 0.998 | S. cerevisiae deletion strains, locus YML124C, strain tub3, active compounds read low 0.973 and 1.01 | S. cerevisiae deletion strains, locus YMR078C, strain ctf18, active compounds read low 0.973 and 1.01 | S. cerevisiae deletion strains, locus YMR223W, strain ubp8, active compounds read low 0.975 and 1.01 | S. cerevisiae deletion strains, locus YMR263W, strain SAP30, active compounds read low 1.01 | S. cerevisiae deletion strains, locus YMR307W, strain GAS1, active compounds read low 0.909 and 0.97 | S. cerevisiae deletion strains, locus YNL067W, strain RPL9B, active compounds read low 0.999 and 1.04 | S. cerevisiae deletion strains, locus YNL128W, strain TEP1, active compounds read low 0.994 and 1.02 | S. cerevisiae deletion strains, locus YNL153C, strain GIM3, active compounds read low 0.999 and 1.03 | S. cerevisiae deletion strains, locus YNL183C, strain NPR1, active compounds read low 0.948 | S. cerevisiae deletion strains, locus YNL233W, strain BNI4, active compounds read low 0.994 and 1.06 | S. cerevisiae deletion strains, locus YNL250W, strain rad50, active compounds read low 0.965 and 1 | S. cerevisiae deletion strains, locus YNL271C, strain bni1, active compounds read low 0.975 and 1.01 | S. cerevisiae deletion strains, locus YNL298W, strain CLA4, active compounds read low 0.97 and 1.01 | S. cerevisiae deletion strains, locus YNL307C, strain MCK1, active compounds read low 0.947 and 1.02 | S. cerevisiae deletion strains, locus YNL322C, strain KRE1, active compounds read low 0.998 | S. cerevisiae deletion strains, locus YNR052C, strain pop2, active compounds read low 0.965 and 1.01 | S. cerevisiae deletion strains, locus YOL006C, strain TOP1, active compounds read low 1.01 | S. cerevisiae deletion strains, locus YOL012C, strain htz1 0.925 and 0.987 | S. cerevisiae deletion strains, locus YOL147C, strain pex11, active compounds read low 0.966 and 1.02 | S. cerevisiae deletion strains, locus YOR061W, strain CKA2, active compounds read low 0.998 and 1 | S. cerevisiae deletion strains, locus YOR069W, strain VPS5, active compounds read low 0.995 and 1.01 | S. cerevisiae deletion strains, locus YOR136W, strain idh2, active compounds read low 0.974 and 1.02 | S. cerevisiae deletion strains, locus YOR144C, strain elg1, active compounds read low 0.97 and 1 | S. cerevisiae deletion strains, locus YOR184W, strain ser1, active compounds read low 0.967 and 1.01 | S. cerevisiae deletion strains, locus YOR231W, strain MKK1, active compounds read low 1.04 | S. cerevisiae deletion strains, locus YOR316C, strain cot1, active compounds read low 0.976 and 1.01 | S. cerevisiae deletion strains, locus YPL055C, strain LGE1, active compounds read low 0.999 | S. cerevisiae deletion strains, locus YPL241C, strain CIN2, active compounds read low 0.999 and 1.01 | S. cerevisiae deletion strains, locus YPL256C, strain CLN2, active compounds read low 1.04 | S. cerevisiae deletion strains, locus YPR119W, strain clb2, active compounds read low 0.974 and 1.01 | S. cerevisiae deletion strains, locus YPR141C, strain kar3, active compounds read low 0.969 and 1.01 | S. cerevisiae deletion strains, locus YPR163C, strain tif3, active compounds read low 0.961 and 1.01 | S. cerevisiae deletion strains, locus YPR167C, strain met16, active compounds read low 0.983 and 1.01 | S. cerevisiae deletion strains, strain wtn01, active compounds read low 0.971 and 1.03 | S. cerevisiae strains, strain wild type, active compounds read low 0.994 and 1.01
